PubChem BioAssay (NCATS)
Results filed as inconclusive are left out. Activity calls are given as the source filed them. The call rests on the fitted dose curve; in most records, active means well fitted inhibition curve with a large enough effect; inconclusive means small, poorly fitted or top-dose-only effect; inactive means flat fitted curve, though single readings scatter. Residues, ends and D or L forms follow the SMILES beside them.

Tested on: CRL-7250
Test: qHTS assay to identify novel small-molecules to repurpose for Merkel cell carcinoma treatment (AID 1296009); further: nearly all actives have a fitted effect of over 60% in size
Conditions: MCC and control cell lines, CellTiter-Glo viability, 72 h; at 44.8 µM (top of the series) unless noted
Summary of the method: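 Cell viability measured by CellTiter-Glo following 72 hr compound treatment at 37 degree celsius, with NPC and MIPE libraries tested in 8- and 11-point concentration series.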

Row | SMILES | outcome
1 | CC(N=C(NC#N)Nc1ccncc1)C(C)(C)C (stereo unspecified) | inactive
2 | N#CCC(=O)NN | inactive
3 | CC(C(=O)O)c1ccc2c(c1)[nH]c1ccc(Cl)cc12 (stereo unspecified) | inactive
4 | CO[C@@]1(NC(=O)Cc2cccs2)C(=O)N2C(C(=O)O)=C(COC(N)=O)CS[C@@H]21 | inactive
5 | O=C(Oc1ccccc1)c1ccccc1O | inactive
6 | O=P(O)(O)C(O)(Cn1ccnc1)P(=O)(O)O | inactive [at 17.4 µM]
7 | Nc1ncnc2nc[nH]c12 | inactive
8 | NC1CCN(c2nc3c(cc2F)c(=O)c(C(=O)O)cn3-c2ccc(F)cc2F)C1 (stereo unspecified) | inactive
9 | O=C(OOC(=O)c1ccccc1)c1ccccc1 | inactive
10 | CC[C@]12CCCN3CCc4c(n(c5ccccc45)[C@@](O)(C(=O)OC)C1)[C@@H]32 | inactive
11 | Oc1ccccc1-c1nnco1 | inactive
12 | Oc1ccc(Cl)c2cccnc12 | inactive
13 | COc1cc2c(Nc3ccc(Br)cc3F)ncnc2cc1OCC1CCN(C)CC1 | inactive
14 | Nc1ncnc2c1ncn2[C@@H]1O[C@H](CO)[C@@H](O)[C@H]1O | inactive
15 | COC(=O)[C@H](Cc1ccccc1)NC(=O)[C@@H](N)CC(=O)O (H-Asp-Phe-OMe) | inactive
16 | CCCCCCCCCCC[C@@H](C[C@@H]1OC(=O)[C@H]1CCCCCC)OC(=O)[C@H](CC(C)C)NC=O | inactive
17 | Nc1ccc(S(=O)(=O)Nc2ccccn2)cc1 | inactive
18 | O=C(C1CCCCC1)N1CC(=O)N2CCCc3ccccc3C2C1 (stereo unspecified) | inactive

Row | SMILES | outcome
19 | Cc1c(N(C)CS(=O)(=O)O)c(=O)n(-c2ccccc2)n1C | inactive
20 | COc1cc(/C=C/C(N)=O)cc(OC)c1OC | inactive
21 | C/C(=C(\CCO)SS/C(CCO)=C(\C)N(C=O)Cc1cnc(C)nc1N)N(C=O)Cc1cnc(C)nc1N | inactive
22 | NC(=O)NC1NC(=O)NC1=O (stereo unspecified) | inactive
23 | CS(=O)(=O)c1ccc([C@@H](O)[C@@H](CO)NC(=O)C(Cl)Cl)cc1 | inactive
24 | CN(c1nccc(=O)[nH]1)C1CCN(c2nc3ccccc3n2Cc2ccc(F)cc2)CC1 | inactive
25 | CC(CN(C)C)C(C)(O)Cc1ccc(Cl)cc1 (stereo unspecified) | inactive
26 | CC1COc2c(N3CCN(C)CC3)c(F)cc3c(=O)c(C(=O)O)cn1c23 (stereo unspecified) | inactive
27 | CCCCOC(=O)c1ccc(N)cc1 | inactive
28 | CC(=O)OCC(=O)[C@@]1(OC(C)=O)[C@@H](C)C[C@H]2[C@@H]3C[C@H](F)C4=CC(=O)C=C[C@]4(C)[C@@]3(F)[C@@H](O)C[C@@]21C | inactive
29 | Cc1c[nH]c2ccccc12 | inactive
30 | O=C(NC(Cc1cc(=O)[nH]c2ccccc12)C(=O)O)c1ccc(Cl)cc1 (stereo unspecified) | inactive
31 | COc1ccccc1OCC(O)CO (stereo unspecified) | inactive
32 | Cc1cc(CCCOc2c(C)cc(-c3noc(C(F)(F)F)n3)cc2C)on1 | inactive
33 | Cn1nnc2c(C(N)=O)ncn2c1=O | inactive
34 | C[C@H](NC(CCc1ccccc1)C(=O)O)C(=O)N1CCC[C@H]1C(=O)O (stereo partly specified) | inactive
35 | CC(C)(Oc1ccc(Cl)cc1)C(=O)O | inactive
36 | CN1N=C(C(N)=O)CCC1=O | inactive
